Unmarked numbers belong to inactive results.

The test system of the assay is XIP peptide (Xip251-270) binding. The assay is described as follows: XIP fragment 251-270 binding compounds – biochemical, small-molecule microarray, fluorescence 635/667 nm, 0.1 µg/mL protein, primary screen (AID 1182). To be noted: fluorescent protein binding, 635 nm, higher = more signal, called active from +8 up or from −8 down.
With `CC(C)(C)N1CC=CC23O[C@@H]4/C=C\CCCOC(=O)C4[C@H]2C(=O)N(CCCCCO)[C@@H]3C1=O` (stereo not given in full), the composite z-score is 0.176.
The figure for `COCCCNC(=O)[C@@]1(CCS(=O)(=O)c2ccccc2)COC(c2ccc(OCCCO)cc2)=N1` is 1.85; for `O=C1NC(=O)C2C1C=CC(C(O)c1ccc(B(O)O)cc1)N2Nc1ccc(Cl)cc1Cl` (stereo not given) it is 0.185; for `CCOc1cc(C(O)C2C=CC3C(=O)N(c4ccccc4)C(=O)C3N2Nc2ccccc2F)ccc1O` (stereo not given) it is 1.11.
The result for `O=C1OCCC=C[C@H]2OC34C=CCN(c5ccc6ccccc6c5)C(=O)[C@H]3N(CCO)C(=O)[C@@H]4C12` (stereo not given in full) reads 0.263.
The result for `CN(C)CCCNC(=O)[C@@]1(Cc2ccccc2I)c2ccccc2C(=O)N(C2CCCCC2)[C@H]1c1ccc(CO)cc1` reads 0.645.
In the case of `COc1ccc(C#Cc2ccc3c(c2)[C@]2(C(=O)N3)[C@H](C(=O)O)[C@H]3C(=O)O[C@H](c4ccccc4)[C@H](c4ccccc4)N3[C@@H]2c2ccccc2OCCO)cc1`, the composite z-score was 1.89.
As for `COCCOC(=O)N1C(=O)[C@@]2(c3cc(C#CC4(O)CCCCCC4)ccc31)[C@H](c1ccc(O)cc1)N1[C@H](c3ccccc3)[C@H](c3ccccc3)OC(=O)[C@H]1[C@@H]2C(=O)N1CCCCCCC1`, the composite z-score is 0.265.
The figure for `[N-]=[N+]=Nc1ccccc1[C@@H]1OC(c2ccc(OCCCO)cc2)=N[C@]1(Cc1ccccc1)C(=O)NCCN1CCOCC1` is 0.764; for `CCCCC(O)C1C=CC2C(=O)N(c3ccccc3)C(=O)C2N1Nc1ccccc1` (stereo not given) it is 0.145; for `CC=CC(O)C1C=CC2C(=O)NC(=O)C2N1Nc1ccc(Cl)cc1Cl` (stereo not given) it is -0.223.
The result for `COC(=O)[C@H](Cc1ccccc1)N1CC2=CCCC=C[C@@H]2[C@H]1[C@H](O)Cc1ccccc1` reads 0.444; that for `Cc1ccc(S[C@]2(C(=O)NC(C)C)CC(=O)N(C3CCCCC3)[C@@H]2c2ccc(CO)cc2I)cc1`, 0.814.
The result for `CCCNC(=O)[C@@]1(c2ccc([N+](=O)[O-])cc2)CC(=O)N(C(C)C)[C@@H]1c1ccc(CO)cc1` reads 3.93; that for `COC(=O)[C@@]1(Cc2ccc(OC)cc2)[C@H]2c3cc(C(=O)N(C)C)[nH]c3C[C@H]2CN1C(=O)c1ccccc1`, 0.0849; that for `O=C1N(CCS(=O)(=O)c2ccccc2)c2ccccc2C[C@]12N=C(c1ccc(OCCCO)cc1)O[C@@H]2c1ccccc1`, 0.412.
Turning to `CC1=C([C@H](O)CCc2ccccc2)[C@H](CO)n2c(=O)n(-c3ccccc3)c(=O)n2C1`, the composite z-score is -0.611.
Consider `O=C1O[C@H](Cc2ccccc2)[C@@H]2[C@H]3C=CCCC=C3CN2[C@H]1Cc1ccc(O)cc1`, for which the composite z-score is 0.127.
The figure for `CN(C)c1ccc(C(O)C2C=CC3C(=O)N(Cc4ccccc4)C(=O)C3N2n2cnnc2)cc1` (stereo not given) is 3; for `COC(=O)[C@@]1(Cc2ccc(F)cc2)[C@H]2c3cc(C(=O)N(C)C)n(CCc4ccc(O)c(O)c4)c3C[C@H]2CN1C(=O)c1ccccc1` it is -0.574; for `CCCC[C@H]1C[C@@H]1[C@@H]1N(C(C)=O)[C@H](c2cccc(OC)c2)CC12CC2` it is -0.233.
The figure for `CC(=O)OCC1C2CC[C@H]3C(OCc4ccc(F)cc4C(F)(F)F)OC[C@]4(C)[C@H]3C2=C(CN4C(=O)OC(C)(C)C)[C@H](C)C1COC(C)=O` (stereo not given in full) is -0.07; for `COc1ccccc1CN1C(=O)c2ccccc2[C@](Cc2ccccc2I)(C(=O)NCC(C)C)[C@@H]1c1ccc(CO)cc1` it is 0.935; for `C[N+](C)(C)CCCC[C@@H]1NC(=O)[C@@H]2C[C@H](C(=O)NCc3ccc(F)cc3)[C@H](c3ccc(O)cc3)N2C1=O` it is 0.744.
The result for `CN1C(=O)C2C(C1=O)C1C=C(CCCO)C2C(C2CC2)N1Cc1cccc(OC(F)(F)F)c1` (stereo not given) reads 0.0292.
Take `COC(=O)[C@@]1(Cc2ccccc2)[C@H]2c3cc(C(=O)N(C)C)n(Cc4ccc(S(C)(=O)=O)cc4)c3C[C@H]2CN1C(=O)c1ccccc1`: the composite z-score is 1.22.
On to `O=C1c2ccccc2[C@@]2(Cc3ccccc3N(Cc3ccccc3)C2=O)[C@H](c2ccc(CO)cc2)N1Cc1ccccc1Cl`, for which the composite z-score is 0.0408.
The figure for `O=C1C[C@@](C(=O)NCc2ccccc2)(c2ccc([N+](=O)[O-])cc2)[C@@H](c2ccc(CO)cc2)N1C1CCCCC1` is 0.58; for `CC(C)c1nc2cc(Br)ccc2c(=O)o1` it is 0.697.
The result for `CCOC(=O)C1=CCC(c2cc3ccccc3[nH]2)N(CCN2CC(C(=O)OCC)=CCC2c2cc3ccccc3[nH]2)C1` (stereo not given) reads 0.401; that for `O=C(NC1CC1)[C@@H]1c2ccccc2C(=O)N(CC23CC4CC(CC(C4)C2)C3)[C@H]1c1ccc(CO)cc1`, 0.383; that for `N#Cc1ccc(NN2C(C(O)C3CC=CCC3)C=CC3C(=O)N(c4ccccc4)C(=O)C32)cc1` (stereo not given), 0.0603.
The figure for `O=C(NCC(O)CO)C1N=C(c2ccc(OCCCO)cc2)N(c2ccccc2)O1` (stereo not given) is 0.654.
As to `CCCC[C@H]1OB(O)C[C@H]2C1=C(COc1ccccc1)C[C@H]1C(=O)C=CC(=O)[C@H]12`, the composite z-score is 0.0738.
The result for `COCCn1c(C(=O)N(C)C)cc2c1C[C@H]1CN(C(=O)c3ccccc3)[C@@](Cc3ccc(OC)cc3)(C(=O)OC)[C@@H]21` reads 0.116.

(Values after PubChem BioAssay.)
